Laboratory results as given in PubChem BioAssay AID1159580 (chemical genetic matrix, 2015).
Values joined by “and” are separate entries in the source; they are usually repeats but may differ in a detail not shown here. Equal values may be shown once. Out of some 5,500 compounds screened, about 2,000 (36%) were called active. Roughly 18% stayed inconclusive and do not appear here. No stated cut-off is given here; in the data, active means normalized growth mostly below about 0.91 (no sharp cut-off); inconclusive means no clear call, values can overlap the other calls; inactive means mostly above about 0.92. This is one part of the list.

Assay: chemical genetic growth profiling, strain panel (AID 1159580);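 further: tested at 20 µM; growth read once vehicle control cultures reached saturation at 30 °C; 1 = growth at the plate median or of vehicle wells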
Details: S. cerevisiae deletion strains, growth OD

Measured: normalized growth

CN(Cc1cc(Br)cc(Br)c1N)C1CCCCC1
inactive: locus YAL021C, strain ccr4, stronger effect = lower value 0.979 | locus YAL026C, strain drs2, stronger effect = lower value 1.03 | locus YAL030W, strain snc1, stronger effect = lower value 1.06 | locus YBL061C, strain skt5, stronger effect = lower value 1.03 | locus YBR009C, strain hhf1, stronger effect = lower value 1 | locus YBR021W, strain FUR4, stronger effect = lower value 0.948 | locus YBR023C, strain chs3, stronger effect = lower value 1.03 | locus YBR171W, strain sec66, stronger effect = lower value 1.06 | locus YBR229C, strain ROT2, stronger effect = lower value 1.01 | locus YBR231C, strain swc5, stronger effect = lower value 1.02 | locus YBR279W, strain paf1, stronger effect = lower value 1.02 | locus YCL011C, strain gbp2, stronger effect = lower value 1.02 | locus YCL016C, strain dcc1, stronger effect = lower value 1.01 | locus YCL029C, strain bik1, stronger effect = lower value 1.02 | locus YCL061C, strain MRC1, stronger effect = lower value 1.01 | locus YCL069W, strain vba3, stronger effect = lower value 1.03 | locus YCR088W, strain abp1, stronger effect = lower value 1.05 | locus YDL005C, strain med2, stronger effect = lower value 1.07 | locus YDL035C, strain GPR1, stronger effect = lower value 0.943 | locus YDL040C, strain nat1, stronger effect = lower value 1.03 | locus YDL074C, strain BRE1, stronger effect = lower value 0.954 | locus YDL101C, strain DUN1, stronger effect = lower value 0.999 | locus YDL134C, strain PPH21, stronger effect = lower value 1 | locus YDL185W, strain tfp1, stronger effect = lower value 1.02 | locus YDL192W, strain arf1, stronger effect = lower value 1.02 | locus YDR001C, strain nth1, stronger effect = lower value 1.03 | locus YDR069C, strain doa4, stronger effect = lower value 0.983 | locus YDR101C, strain arx1, stronger effect = lower value 0.999 | locus YDR137W, strain rgp1, stronger effect = lower value 1.03 | locus YDR159W, strain sac3, stronger effect = lower value 1.09 | locus YDR162C, strain NBP2, stronger effect = lower value 1.02 | locus YDR195W, strain ref2 1.13 | locus YDR297W, strain sur2, stronger effect = lower value 1.03 | locus YDR318W, strain mcm21, stronger effect = lower value 0.982 | locus YDR334W, strain swr1, stronger effect = lower value 1.03 | locus YDR335W, strain msn5, stronger effect = lower value 1.02 | locus YDR388W, stronger effect = lower value 1.01 | locus YDR392W, strain spt3, stronger effect = lower value 0.975 | locus YDR502C, strain sam2, stronger effect = lower value 0.996 | locus YEL003W, strain gim4, stronger effect = lower value 1.01 | locus YEL037C, strain rad23, stronger effect = lower value 1.03 | locus YEL061C, strain CIN8 (second series), stronger effect = lower value 0.991 | locus YEL061C, strain CIN8, stronger effect = lower value 0.975 | locus YER015W, strain faa2, stronger effect = lower value 1.03 | locus YER016W, strain bim1, stronger effect = lower value 0.988 | locus YER110C, stronger effect = lower value 1.03 | locus YER111C, strain swi4, stronger effect = lower value 1.04 | locus YER155C, strain BEM2 (second series), stronger effect = lower value 1.03 | locus YER155C, strain BEM2, stronger effect = lower value 1.01 | locus YER167W, strain BCK2, stronger effect = lower value 1.02 | locus YFR010W, strain ubp6, stronger effect = lower value 0.994 | locus YGL078C, strain dbp3, stronger effect = lower value 1.02 | locus YGL086W, strain mad1, stronger effect = lower value 0.967 | locus YGL167C, strain pmr1, stronger effect = lower value 1.03 | locus YGL173C, strain kem1, stronger effect = lower value 0.995 | locus YGL227W, strain vid30, stronger effect = lower value 1.04 | locus YGL240W, strain doc1, stronger effect = lower value 0.965 | locus YGL248W, strain PDE1, stronger effect = lower value 0.984 | locus YGL253W, strain hxk2, stronger effect = lower value 1.03 | locus YGR135W, strain pre9, stronger effect = lower value 1.02 | locus YGR252W, strain gcn5, stronger effect = lower value 0.84 | locus YHR013C, strain ard1, stronger effect = lower value 1.06 | locus YHR027C, strain rpn1, stronger effect = lower value 1.01 | locus YHR030C, strain SLT2, stronger effect = lower value 1.02 and 0.894 | locus YHR079C, strain IRE1 (second series), stronger effect = lower value 1.02 | locus YHR079C, strain IRE1, stronger effect = lower value 0.936 | locus YHR094C, strain hxt1, stronger effect = lower value 1.03 | locus YHR129C, strain ARP1, stronger effect = lower value 1.01 | locus YHR142W, strain chs7, stronger effect = lower value 1.06 | locus YHR200W, strain rpn10, stronger effect = lower value 1.01 | locus YIL066C, strain RNR3, stronger effect = lower value 0.991 | locus YIL073C, strain SPO22, stronger effect = lower value 1.06 | locus YIL125W, strain kgd1, stronger effect = lower value 1.01 | locus YIR030C, strain dcg1, stronger effect = lower value 1.02 | locus YJL092W, strain hpr5, stronger effect = lower value 1.03 | locus YJL095W, strain BCK1 (second series), stronger effect = lower value 1.02 | locus YJL095W, strain BCK1, stronger effect = lower value 0.97 and 0.902 | locus YJL115W, strain asf1, stronger effect = lower value 1.06 | locus YJL129C, strain trk1, stronger effect = lower value 1.03 | locus YJL134W, strain LCB3, stronger effect = lower value 1.02 | locus YJL154C, strain vps35, stronger effect = lower value 1.03 | locus YJL164C, strain tpk1, stronger effect = lower value 1.02 | locus YJL166W, strain qcr8, stronger effect = lower value 1 | locus YJL168C, strain set2, stronger effect = lower value 1.02 | locus YJL187C, strain SWE1 (second series), stronger effect = lower value 0.974 | locus YJR043C, strain POL32, stronger effect = lower value 0.987
active: locus YJR066W, strain TOR1, stronger effect = lower value 0.81
